For 14 compounds, growth results are on record in PubChem BioAssay (NCI).

Each structure is given as a SMILES string. The panel holds about 83,000 compounds, 20% with a hit somewhere; the sample as a whole holds those more often.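 Each cell line was grown in a 96-well plate and treated with one concentration of compound for 48 hours. Values below 10 were considered active.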 A number with no mark means an inactive call. Activity calls are given as the source filed them.

Test systems include EKVX NSCLC; SN12C renal; UO-31 renal; TK-10 renal; ACHN renal; CAKI-1 renal; A498 renal; CCRF-CEM leukemia; MOLT-4 leukemia.
Common to all, as to experiment: NCI-60 one-dose screen, 48 h (100 = growth as untreated, 0 = no growth, -100 = all killed)
Common to all, as to settings: 10 µM unless noted

As to `Cn1cc(-c2csc(-c3c[nH]c4ncccc34)n2)c2cc(Br)cnc21`, the growth in the test on EKVX NSCLC was 24.2%; with SN12C renal it was 4.21% (active); in the test on UO-31 renal it was 28.8%; in the test with TK-10 renal, -21.8% (active); in the test with ACHN renal, 29.6%; with CAKI-1 renal, 12.5%. Further, the figures for the growth with A498 renal, with CCRF-CEM leukemia and in the test on MOLT-4 leukemia were 71.7%, 68% and 76.2%, respectively.

On to `Cc1ccsc1/C=C/C1=NCCCN1C`, for which the growth in the test on EKVX NSCLC is 99.5%; in the test with SN12C renal, 95.3%; with UO-31 renal, 80%; in the test with TK-10 renal, 104%; with ACHN renal, 101%; with CAKI-1 renal it was 97.1%. Besides, the values for the growth in the test with A498 renal, in the test on CCRF-CEM leukemia and in the test on MOLT-4 leukemia were 113%, 81% and 95%, respectively.

On to `c1coc([C@@H]2C[C@@H]3Cc4ccc5ccccc5c4N2O3)c1`, for which the growth was 103% in the test with EKVX NSCLC; 108% in the test on SN12C renal; 75% with UO-31 renal; 88.6% with TK-10 renal; 107% with ACHN renal; 84.7% in the test on CAKI-1 renal. The growth was 90.2% with A498 renal, 79% with CCRF-CEM leukemia and 73.7% in the test on MOLT-4 leukemia.

`Nc1ncc(-c2cnn(C3CCNCC3)c2)cc1-c1nc2cc(Cl)ccc2o1`: the growth was -27.6% (active) with EKVX NSCLC; -100% (active) in the test with SN12C renal; -100% (active) with UO-31 renal; -94.1% (active) in the test on TK-10 renal; -96.8% (active) in the test on ACHN renal; -76.9% (active) in the test with CAKI-1 renal. In addition, the growth was -99.9% (active) in the test on A498 renal, -100% (active) with CCRF-CEM leukemia and -91.8% (active) in the test on MOLT-4 leukemia.

`CC(C)(C)c1ccc(C(O)CCCN2CCC(C(O)(c3ccccc3)c3ccccc3)CC2)cc1` (stereo unspecified): the growth in the test on EKVX NSCLC is 28.3%; in the test on SN12C renal, 4.51% (active); with UO-31 renal it was -80.9% (active); in the test on TK-10 renal, -81.7% (active); in the test with ACHN renal it was -88.2% (active); in the test with CAKI-1 renal, 1.36% (active). The growth with A498 renal was 50.3%; in the test with CCRF-CEM leukemia it was -23.6% (active); in the test on MOLT-4 leukemia, -13.2% (active).

`CC(=O)O[C@H]1C(=O)[C@@]2(C)C([C@H](OC(=O)c3ccccc3)[C@]3(O)C[C@H](OC(=O)[C@H](O)[C@@H](NC(=O)c4ccccc4)c4ccccc4)C(C)=C1C3(C)C)[C@]1(OC(C)=O)CO[C@@H]1C[C@@H]2O` (stereo partly specified): the growth in the test on EKVX NSCLC is 48.3%; in the test on SN12C renal, 38.1%; with UO-31 renal, 33.6%; with TK-10 renal, 20.6%; with ACHN renal, 41%; with CAKI-1 renal, 44.7%. Also, the growth with A498 renal was 30.8%; with CCRF-CEM leukemia, 14%; in the test on MOLT-4 leukemia, 28.3%.

As for `O=C1Nc2ccc(F)cc2/C1=C/c1nc(-c2ccc(F)cc2)n2ccccc12`, the growth with EKVX NSCLC is 104%; with SN12C renal, 98.9%; with UO-31 renal it was 93.4%; with TK-10 renal it was 120%; in the test on ACHN renal, 94%; in the test on CAKI-1 renal, 101%. For the same compound, the growth with A498 renal was -13.9% (active); with CCRF-CEM leukemia, 103%; in the test with MOLT-4 leukemia it was 103%.

In the case of `O=C1c2ccccc2-c2c1nc1ccccc1[n+]2[O-]`, the growth was 118% with EKVX NSCLC; 100% in the test with SN12C renal; 83.3% with UO-31 renal; 116% with TK-10 renal; 91.4% with ACHN renal; 98.2% with CAKI-1 renal. Further, the growth with A498 renal is 103%; with CCRF-CEM leukemia, 102%; in the test on MOLT-4 leukemia it was 95.8%.

With `O=C(Nc1ccc(Cl)cc1)c1cc2c(cc1O)[nH]c1ccccc12`, the growth is 10.8% in the test with EKVX NSCLC; 20.1% in the test on SN12C renal; 39.9% in the test on UO-31 renal; 4.83% (active) in the test with TK-10 renal; 22.2% in the test on ACHN renal; 10.2% in the test with CAKI-1 renal. In addition, the results for the growth with A498 renal, in the test on CCRF-CEM leukemia and in the test with MOLT-4 leukemia were 29.8%, 18.1% and -9.5% (active), respectively.

On to `Cn1cc(-c2csc(-c3cn(C)c4ncccc34)n2)c2cc(Br)cnc21`, for which the growth in the test with EKVX NSCLC is 84.4%; in the test with SN12C renal, 89.4%; in the test on UO-31 renal it was 100%; in the test with TK-10 renal it was 115%; in the test with ACHN renal, 95.5%; with CAKI-1 renal it was 85.3%. In addition, the growth in the test on A498 renal is 79%; with CCRF-CEM leukemia, 80%; in the test with MOLT-4 leukemia it was 85%.

Take `Cc1scc2c1N(C(=O)CN1CCN(C)CC1)c1ccccc1NC2=O`: the growth in the test with EKVX NSCLC is 107%; in the test with SN12C renal, 101%; in the test with UO-31 renal, 85.9%; in the test on TK-10 renal, 105%; in the test with ACHN renal, 102%; with CAKI-1 renal, 99.5%. Besides, the growth with A498 renal is 122%; in the test on CCRF-CEM leukemia, 108%; with MOLT-4 leukemia it was 96.5%.

Turning to `COc1cc2cn3c4ccc(O)cc4nc(N)c3c2cc1OC`, the growth is 48.7% with EKVX NSCLC; 18.6% with SN12C renal; 1.49% (active) with UO-31 renal; 50.4% in the test with TK-10 renal; -3.69% (active) with ACHN renal; -4.04% (active) in the test with CAKI-1 renal. For the same compound, the growth in the test with A498 renal is -14.4% (active); with CCRF-CEM leukemia it was 21.1%; in the test on MOLT-4 leukemia, 8.22% (active).

As to `CN=C(NC)N/N=C(C)\C=N\NC(=NC)NC`, the growth is 101% with EKVX NSCLC; 96.4% in the test with SN12C renal; 83.7% with UO-31 renal; 127% with TK-10 renal; 101% in the test with ACHN renal; 89.1% with CAKI-1 renal. Further, the growth is 96.3% with A498 renal, 106% with CCRF-CEM leukemia and 101% in the test on MOLT-4 leukemia.

Consider `COc1c(C)c2c(c(O)c1C/C=C(\C)CCC(=O)OCCN1CCOCC1)C(=O)OC2`, for which the growth is 46% in the test on EKVX NSCLC; 24.1% in the test on SN12C renal; 15.4% with UO-31 renal; 27.1% in the test on TK-10 renal; 27% with ACHN renal; 5.19% (active) in the test with CAKI-1 renal. Also, the growth was 30% in the test with A498 renal, 18.6% in the test on CCRF-CEM leukemia and 24.4% in the test with MOLT-4 leukemia.
